According to PubChem BioAssay (NCI):
The panel holds about 79,000 compounds, 15% with a hit somewhere; the sample as a whole holds those more often. The source made the active and inactive calls. Rule as the data show it: active = growth inhibition above about 70%; inactive = the rest.

Key:
[1] = NCI Yeast Anticancer Drug Screen. Data for the rad52 strain (AID 147);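 also: 0% = growth of vehicle-treated control cultures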; settings: S. cerevisiae rad52 mutant growth inhibition, active compounds read high
In short: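 Measured: yeast growth inhibition. System: strain with a defined DNA damage repair alteration. Reference: vehicle-treated control cultures.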

[2] = NCI Yeast Anticancer Drug Screen. Data for the wt1 strain (AID 149);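 also: 0% = growth of vehicle-treated wt1 cultures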; settings: S. cerevisiae wt1 strain (SPY 50644) growth inhibition, active compounds read high
In short: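 Vehicle-normalised growth inhibition; strain wt1; compound exposure.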

[3] = NCI Yeast Anticancer Drug Screen. Data for the rad50EPP+ strain (AID 151);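 also: 0% = growth of vehicle-treated control cultures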; settings: S. cerevisiae rad50 mutant strain, active compounds read high
In short: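 One strain with a rad50 alteration (rad50EPP+) was compound-treated, its growth then compared to that of vehicle controls.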

[4] = NCI Yeast Anticancer Drug Screen. Data for the mgt1 strain (AID 153); settings: S. cerevisiae mgt1 mutant growth inhibition, active compounds read high
In short: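 After exposure of the mgt1 yeast mutant to compound, growth was measured and reported as inhibition compared with vehicle controls.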

[5] = NCI Yeast Anticancer Drug Screen. Data for the rad50 strain (AID 155);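 also: 0% = growth of vehicle-only cultures of the same strain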; settings: S. cerevisiae rad50 strain growth inhibition, active compounds read high
In short: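 A DNA repair-deficient yeast mutant serves as the test organism; compound-induced growth inhibition is calculated against vehicle-treated cells.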

[6] = NCI Yeast Anticancer Drug Screen. Data for the rad14 strain (AID 159);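 also: 0% = growth of vehicle-treated control cultures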; settings: S. cerevisiae rad14 strain growth inhibition, active compounds read high
In short: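 Vehicle-treated cultures served as the baseline for growth inhibition of a DNA repair-mutant yeast strain exposed to each compound.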

[7] = NCI Yeast Anticancer Drug Screen. Data for the sgs1 mgt1 strain (AID 161);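 also: 0% = growth of cultures given vehicle only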; settings: S. cerevisiae sgs1 mgt1 strain, active compounds read high
In short: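 Inhibition of yeast growth, normalised to vehicle-treated controls, is reported for a strain bearing genetic alterations in DNA damage repair.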

[8] = NCI Yeast Anticancer Drug Screen. Data for the CLN2oe strain (AID 163);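 also: 0% = growth of vehicle-only control cultures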; settings: S. cerevisiae CLN2oe strain, active compounds read high
In short: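 Here, growth inhibition in a cell-cycle-altered yeast strain after compound exposure was quantified against vehicle control growth.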

[9] = NCI Yeast Anticancer Drug Screen. Data for the cln2 rad14 strain (AID 165);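 also: 0% = growth equal to vehicle treated cultures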; settings: S. cerevisiae cln2 rad14 strain, active compounds read high
In short: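 Growth of compound-exposed yeast (cln2 rad14 genotype) measured and expressed as inhibition relative to vehicle.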

[10] = NCI Yeast Anticancer Drug Screen. Data for the bub3 strain (AID 167); settings: S. cerevisiae bub3 mutant strain, active compounds read high
In short: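 Inhibition values come from growth of compound-treated mutant yeast normalised to vehicle-treated controls.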

[11] = NCI Yeast Anticancer Drug Screen. Data for the wt2 strain (AID 169);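 also: 0% = growth of vehicle-treated yeast cultures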; settings: S. cerevisiae wt2 strain growth inhibition, active compounds read high
In short: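 Genetically defined yeast strains from a DNA-repair/cell-cycle panel were used. Compound-exposed yeast growth was measured, and the inhibition was calculated relative to vehicle treatment.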

[12] = NCI Yeast Anticancer Drug Screen. Data for the mlh1 strain (AID 171);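 also: 0% = growth of vehicle-treated control cultures of the same strain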; settings: S. cerevisiae mlh1 strain growth inhibition, active compounds read high
In short: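 Here the genetically defined yeast mutant is grown with each compound, and the extent to which its growth falls below that of vehicle-exposed cells is reported.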

[13] = NCI Yeast Anticancer Drug Screen. Data for the sgs1 strain (AID 173);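 also: 0% = growth of vehicle-only control cultures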; settings: S. cerevisiae sgs1 mutant, active compounds read high
In short: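 Relative growth inhibition, referenced to vehicle, was determined in a yeast strain with a defined alteration affecting DNA damage repair or cell cycle control after compound exposure.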

[14] = NCI Yeast Anticancer Drug Screen. Data for the mlh1 rad18 strain (AID 175); settings: S. cerevisiae mlh1 rad18 strain growth inhibition, active compounds read high
In short: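 In this whole-cell yeast screen, a strain with altered DNA damage repair is challenged with compound, and its growth is measured against matched vehicle-treated controls.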

[15] = NCI Yeast Anticancer Drug Screen. Data for the rad18 strain (AID 177); settings: S. cerevisiae rad18 mutant growth inhibition, active compounds read high
In short: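 Screen uses a yeast strain with a defined lesion in DNA damage repair; compound effect is read as loss of growth compared to untreated vehicle cultures.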

[16] = NCI Yeast Anticancer Drug Screen. Data for the mec2-1 strain (AID 157); settings: S. cerevisiae mec2-1 strain, active compounds read high
In short: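 Test agents were screened against the mec2-1 yeast strain, with defined DNA repair or cell cycle alteration. Growth was scored as inhibition against vehicle-only controls.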

[17] = at 5.0 µM (retest, dose inferred, filed as 0.5)
[18] = at 50.0 µM (retest, dose inferred, filed as 5.0)

Measured: growth inhibition

CCC1(O)C(=O)OCc2c1cc1n(c2=O)Cc2cc3cc(Cl)ccc3nc2-1 (stereo not given)
inactive: [2]; at 1.2 µM 3% | [2]; at 3.7 µM 0% | [2]; at 11.0 µM 16% | [2]; at 33.0 µM 43% | [2]; at 100.0 µM 65% | [4]; at 1.2 µM 13% | [4]; at 3.7 µM 19% | [4]; at 11.0 µM 30% | [4]; at 33.0 µM 57% | [4]; at 100.0 µM 67% | [6]; at 1.2 µM 12% | [6]; at 3.7 µM 19% | [6]; at 11.0 µM 35% | [6]; at 33.0 µM 59% | [6]; at 100.0 µM 69% | [7]; [17] 62% | [7]; at 50.0 µM 40.2% | [8]; at 1.2 µM 6% | [8]; at 3.7 µM 14% | [8]; at 11.0 µM 33% | [8]; at 33.0 µM 47% | [8]; at 100.0 µM 59% | [9]; [17] 24% | [9]; [18] 48% | [9]; at 50.0 µM 45.9% | [10]; at 1.2 µM -6% | [10]; at 3.7 µM 6% | [10]; [17] -2% | [10]; at 11.0 µM 24% | [10]; at 33.0 µM 44% | [10]; [18] 31% | [10]; at 50.0 µM -5.7% | [10]; at 100.0 µM 62% | [11]; at 1.2 µM 4% | [11]; at 3.7 µM 19% | [11]; at 11.0 µM 20% | [11]; at 33.0 µM 31% | [11]; at 100.0 µM 47% | [12]; at 1.2 µM 3% | [12]; at 3.7 µM 8% | [12]; at 11.0 µM 36% | [12]; at 33.0 µM 65% | [13]; at 1.2 µM 31% | [13]; at 3.7 µM 46% | [13]; at 11.0 µM 69% | [14]; [17] 45% | [14]; [18] 60% | [14]; at 50.0 µM 52.5% | [15]; at 1.2 µM 14% | [15]; at 3.7 µM 14% | [15]; at 11.0 µM 34% | [15]; at 33.0 µM 64%
active: [1]; at 1.2 µM 94% | [1]; at 3.7 µM 95% | [1]; at 11.0 µM 95% | [1]; at 33.0 µM 95% | [1]; at 100.0 µM 92% | [3]; at 1.2 µM 92% | [3]; at 3.7 µM 93% | [3]; at 11.0 µM 94% | [3]; at 33.0 µM 92% | [3]; at 100.0 µM 88% | [5]; at 1.2 µM 96% | [5]; at 3.7 µM 94% | [5]; [17] 97% | [5]; at 11.0 µM 95% | [5]; at 33.0 µM 93% | [5]; [18] 92% | [5]; at 50.0 µM 93.7% | [5]; at 100.0 µM 78% | [7]; [18] 84% | [12]; at 100.0 µM 74% | [13]; at 33.0 µM 83% | [13]; at 100.0 µM 80% | [15]; at 100.0 µM 71%

O=C1OC2C(O1)C1(Cl)C(Cl)=C(Cl)C2(Cl)C1(Cl)Cl (stereo not given)
inactive: [1]; at 1.2 µM -3% | [1]; at 3.7 µM -2% | [1]; at 11.0 µM -1% | [1]; at 33.0 µM 0% | [1]; at 100.0 µM 1% | [2]; at 1.2 µM -4% | [2]; at 3.7 µM -3% | [2]; at 11.0 µM -3% | [2]; at 33.0 µM -7% | [2]; at 100.0 µM -7% | [3]; at 1.2 µM -1% | [3]; at 3.7 µM 0% | [3]; at 11.0 µM 0% | [3]; at 33.0 µM -3% | [3]; at 100.0 µM -2% | [5]; at 1.2 µM -2% | [5]; at 3.7 µM -3% | [5]; [17] 2% | [5]; at 11.0 µM -2% | [5]; at 33.0 µM -3% | [5]; [18] 41% | [5]; at 100.0 µM -1% | [16]; at 1.2 µM -4% | [16]; at 3.7 µM -4% | [16]; [17] 3% | [16]; at 11.0 µM -3% | [16]; at 33.0 µM -3%
active: [5]; at 50.0 µM 85.2% | [16]; [18] 90% | [16]; at 50.0 µM 87.8%
